Source: PubChem (National Center for Advancing Translational Sciences (NCATS))
D1 potentiator – potentiators of human D1 dopamine receptor | P21728 | AID 504651 | actives 0.036% (n = 360,000) | potentiation, % at 10 µM | HEK293 TREx D1 cells, calcium flux, dopamine EC20 potentiation; in the data active = potentiation above about 30%
Target sequence (P21728 whole entry, looked up): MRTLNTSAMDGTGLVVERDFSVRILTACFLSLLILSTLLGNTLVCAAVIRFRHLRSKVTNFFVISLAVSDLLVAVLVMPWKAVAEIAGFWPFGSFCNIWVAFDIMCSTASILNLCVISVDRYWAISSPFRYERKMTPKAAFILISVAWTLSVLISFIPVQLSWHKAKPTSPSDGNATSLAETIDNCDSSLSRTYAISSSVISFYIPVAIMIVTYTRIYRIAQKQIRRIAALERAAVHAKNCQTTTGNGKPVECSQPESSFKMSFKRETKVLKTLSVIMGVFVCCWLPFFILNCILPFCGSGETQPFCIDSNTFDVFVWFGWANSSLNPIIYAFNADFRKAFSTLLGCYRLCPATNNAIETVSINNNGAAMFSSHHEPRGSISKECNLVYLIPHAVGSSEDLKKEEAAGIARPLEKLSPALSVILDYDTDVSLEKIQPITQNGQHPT
D1 antagonist – human D1 dopamine receptor antagonism; P21728; HEK293 TREx D1 cells, calcium flux, dopamine EC80; hits give low values; activity change, negative = inhibition, % at 10 µM; actives 3.2% (n = 360,000); AID 504652; in the data active = activity change below about -30%
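Allosteric or orthosteric antagonism assessed as attenuation of the calcium response to EC80 dopamine, added 180 s after compound, in induced HEK293 Trex D1 cells loaded with no-wash calcium dye.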
DRD3 antagonist – blocks the human D3 dopamine receptor | P35462 | D3R cells, DiscoveRx beta-arrestin luminescence, antagonist mode; hits give low values | max response, negative = inhibition, % | actives 2.5% (n = 360,000) | AID 652054; in the data active = max response below about -50%
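Cells plated overnight at 1500 cells/well, then exposed to library compounds with dopamine controls for 90 minutes at 37 degrees C. DiscoveRx reagent added for 30–60 minutes at room temperature; luminescence read, quantitative HTS format.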
D3 ag – activates the human D3 dopamine receptor. P35462. D3R DiscoveRx beta-arrestin cells, luminescence, 90 min. max activation, %. actives 0.58% (n = 410,000). AID 652048; in the data active = max activation above about 30%
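Agonist mode: compounds and dopamine controls were applied to plated cells for 90 min at 37 degrees C after an overnight attachment at 1500 cells/well. Luminescent read-out followed 30 - 60 minutes at room temperature with DiscoveRx detection reagent.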
D1 agonist – activates the human D1 dopamine receptor; P21728; HEK293 T-REx D1 cells, calcium flux, agonist mode; activation, % at 2 µM; actives 1% (n = 360,000); AID 504660; in the data active = activation above about 30%
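Agonism was scored from calcium flux recorded over 180 s (1 read/s) after pintool compound addition, following a 10-cycle baseline. Cells were inducible force-coupled HEK293 TREx D1, plated overnight at 30 C and loaded with no-wash calcium dye.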
Each line names hits and unclear results; the compound was inactive in the other large screens. Compounds with a hit are over-represented: about 6% of the library has one in this group of screens.

Cc1ccc2occ(CC(=O)Nc3ccc(S(=O)(=O)N4CCC(C)CC4)cc3)c2c1	none (no result: DRD3 antagonist)
O=C(CS(=O)(=O)Cc1ccccc1)N1CCN(Cc2ccc3c(c2)OCO3)CC1	D1 antagonist -37.2
CCN(CCCNC(=O)CN1N=C(c2ccccc2)CCC1=O)c1cccc(C)c1	D3 ag 40.5 (no result: DRD3 antagonist)
CN(C)S(=O)(=O)c1cccc(NC(=O)c2cccc(S(=O)(=O)N3CCc4ccccc43)c2)c1	D1 antagonist -57
CCOc1ccc(CCNC(=O)c2cn(-c3ccc(OC)cc3)c(=O)c3ccccc23)cc1OCC	none (no result: DRD3 antagonist)
COc1ccc(C2N3CC4(C)CN2CC(C)(C3)C4)cc1OC (configuration not stated)	D1 antagonist -36
CCc1ccccc1NC(=O)Cn1c2ncccc2c(=O)n1-c1ccccc1	D1 antagonist -45 (no result: DRD3 antagonist)
CCc1nc2ccc(C(=O)NCc3ccc(N(C)C)cc3)cc2nc1CC	none (no result: DRD3 antagonist)
CC(C)C(=O)c1cc2c(cc1NC(=O)c1ccccc1F)OCCO2	none (no result: DRD3 antagonist)
COc1ccc(NC(=O)c2c(NCc3ccc(C)o3)sc3c2CCCCC3)c(OC)c1	none (no result: DRD3 antagonist)
CCOC(=O)c1c(NC(=O)CSc2nnc(-c3cccnc3)o2)sc(C(C)=O)c1C	D1 antagonist -35
CC(=O)c1ccc(NC(=O)CN2CCN(c3ncccn3)CC2)cc1	D3 ag 69.8
CN1CCN(CCn2c(=S)[nH]c3ccccc3c2=O)CC1	none
CCOC(=O)COc1ccccc1/C=C\[N+](=O)[O-]	D1 antagonist -86, DRD3 antagonist -103
CC(C)c1ccc(NC(=O)c2ccc(CN3CC(=O)N4CCCCC4C3=O)cc2)cc1 (configuration not stated)	none (no result: DRD3 antagonist)
Cc1nc(-c2ccccc2)sc1C(=O)CSc1ccc(Br)cc1	D1 antagonist -36, DRD3 antagonist inconclusive
COC(=O)Nc1cc([N+](=O)[O-])ccc1OC	none
CSc1ccc(/C=C2\C(=N)N3N=C(CC(=O)N4CCOCC4)SC3=NC2=O)cc1	none
CC(Oc1ccc(Cl)cc1Cl)C(=O)NCCN1CCOCC1 (configuration not stated)	none
O=c1ccn([C@@H]2O[C@H](CNCC3=Cc4cc(O)ccc4OC3)[C@@H](O)[C@H]2O)c(=O)[nH]1	D3 ag 55 (no result: D1 potentiator, D1 antagonist, D1 agonist)
CCOC(=O)C1=C(C)NC2=C(C(=O)CC(c3cccs3)C2)C1c1cccs1 (configuration not stated)	DRD3 antagonist -82
COc1cccc(OC)c1OCCOc1ccc(C(=O)c2ccccc2)cc1	D1 antagonist -35
O=C(NCCc1ccccc1)C1CCN(S(=O)(=O)c2cccc3nonc23)CC1	none
CCc1nc2ccc(C(=O)NC3CCN(Cc4ccccc4)CC3)cn2c1N(C)Cc1ccc(N(C)C)cc1	DRD3 antagonist -63 (no result: D1 potentiator, D1 antagonist, D1 agonist)
Cn1cc(-c2cc3n(n2)CCC(=O)N3CCCC(=O)NCc2ccc(F)cc2)c2ccccc21	D1 antagonist -32.7 (no result: DRD3 antagonist)
CC1=C(C(=O)NCc2ccc(Cl)cc2)C2(CCCCCC2)OC1=O	D1 agonist 45 (no result: DRD3 antagonist)
Cc1ccc(C(=O)N2CCC(C(=O)NCc3cccnc3)CC2)cc1	none
CCCn1cc(S(=O)(=O)c2cc(C)ccc2C)c(=O)c2cc(F)c(N3CCN(CC)CC3)cc21	none (no result: DRD3 antagonist)
O=S(=O)(Cc1cc(Oc2ccccc2)nc(-c2ccccc2)n1)c1ccccc1	D1 antagonist -33
COc1ccc(-c2noc(CCC(=O)NCCCN3CCC(Cc4ccccc4)CC3)n2)cc1	D1 antagonist -54, DRD3 antagonist inconclusive, D1 agonist 56
CN(C)CCCN1c2ccccc2CCc2ccc(Cl)cc21	D1 antagonist -96, DRD3 antagonist -104, D1 agonist 36
Cc1ccc(CN2C3CCCC2CC(NC(=O)c2ccc(F)cc2)C3)cc1 (configuration not stated)	D1 antagonist -45, DRD3 antagonist -88
CCOc1cc(/C=N/NC(=O)c2ccncc2)ccc1OC(=O)c1ccccc1	D1 antagonist -40
NC(=O)c1ccc(F)cc1	none
Cc1cc(C)c(NC(=O)CCN2C(=O)c3ccccc3Sc3ncccc32)c(C)c1	none (no result: DRD3 antagonist)
CC(=O)c1cccc(NS(=O)(=O)c2cc3c(cc2C)n(C)c(=O)c(=O)n3C)c1	none (no result: DRD3 antagonist)
COc1ccc(N2CCN(CC(O)COC(c3ccccc3)c3ccccc3)CC2)cc1 (configuration not stated)	none
COc1cc2c(cc1OC)[C@@H]1Cc3ccc(OC)c(OC)c3CN1CC2	D1 antagonist -53, DRD3 antagonist -99
Cc1ccccc1OCC(=O)Nc1sc2c(c1C(=O)OC(C)C)CCCC2	D1 agonist 45 (no result: DRD3 antagonist)
